Measured values as given in PubChem BioAssay AID463173 (ICCB-Longwood Screening Facility, Harvard Medical School, 2010).
Out of some 52,000 compounds screened, about 4,300 (8.3%) were called active. Shown is part of a subset that was picked to be rich in actives. Values without a mark were called inactive. No stated cut-off is given here; in the data, active means survival mostly below about 52% (no sharp cut-off); inactive means mostly above about 56%.

System: DeltatarO mutant
Assay: growth inhibition of S. aureus wild type versus tarO mutant, primary screen, teichoic acid synthesis inhibitors, RN4220, OD600 (AID 463173)
Details: OD600, 18 h, stronger effect = lower value, screened at 18.75 µg/mL (by protocol)

Row | Compound | survival
1 | Cc1ccc(-c2nnn(CCC(=O)NC(C)(C)C)n2)cc1 | 91%
2 | COC(=O)COc1ccc2oc(-c3ccc(OC)cc3)cc(=O)c2c1 | 36% (active)
3 | CCOC(=O)c1ccc(CN(Cc2ccc(Br)cc2)S(=O)(=O)c2cccc(Cl)c2C)cc1 | 84%
4 | CCCSc1ncc(Cl)c(C(=O)N(Cc2ccc(Cl)cc2)Cc2ccco2)n1 | 39% (active)
5 | Oc1ccc(Br)cc1C1CC(c2ccccc2)=NC(c2ccco2)N1 (stereo not drawn) | 1% (active)
6 | CC(C)C(=O)Nc1ccc(NC(=O)c2ccccc2)nc1 | 87%
7 | CC1CCN(S(=O)(=O)c2cn(CC(=O)Nc3ccc(F)c(Cl)c3)c(=O)c3ccccc23)CC1 | 73%
8 | Cc1oc2ncn(CC(C)C)c(=O)c2c1C(=O)Nc1cccc(C(F)(F)F)c1 | -1% (active)
9 | CCOc1ccc(-n2c(SCC(=O)N3CCCCCC3)nc3c([nH]c4ccccc43)c2=O)cc1 | 106%
10 | O=C(CSc1nc2c(oc3ccccc32)c(=O)n1-c1ccccc1)Nc1ccc(F)c(Cl)c1 | 86%
11 | CCOC(=O)COc1nc(C)c(Br)c(OC)n1 | 81%
12 | CN(C)c1ccc(-c2nc3ccccn3c2Nc2ccc3c(c2)OCCO3)cc1 | 81%
13 | COc1ccc2[nH]c(=O)c(CN(Cc3ccco3)C(=S)NC3CCCCC3)cc2c1 | 77%
14 | CC(C)c1ccc(NC(=O)c2ccc3c(c2)CCN3S(=O)(=O)c2ccccc2)cc1 | 44% (active)
15 | Cc1ccc2c(c1)-c1onc(C(=O)N3CCN(c4ccc(Cl)cc4)CC3)c1CO2 | 63%
16 | COc1ccccc1C(=O)CC1(O)C(=O)N(CC(N)=O)c2ccccc21 (stereo not drawn) | 61%
17 | O=[N+]([O-])c1ccc(S(=O)(=O)N2CCn3cccc3C2c2ccc(Br)cc2)cc1 (stereo not drawn) | 75%
18 | COc1ccc(C(=O)/C=C/c2cn(CC(O)CN(CC(C)C)CC(C)C)c3ccccc23)cc1 (stereo not drawn) | 58%
19 | O=C(Cn1ncc2c3ccccc3n(Cc3ccc(Cl)cc3)c2c1=O)N1CCCCCC1 | 84%
20 | O=C(Nc1nnc(C(F)(F)F)s1)c1ccccc1 | 24% (active)

Row | Compound | survival
21 | Cc1[nH]c(=O)[nH]c(=O)c1NC(=O)c1ccccc1 | 88%
22 | NC(=O)C1CCN(C(=O)C2CCN(S(=O)(=O)c3ccc(-n4cnnn4)cc3)CC2)CC1 | 97%
23 | Cc1cccc(CNC(=O)CS(=O)(=O)c2cccc3nsnc23)c1 | 78%
24 | CCOC(=O)C1CCCN(C(=O)c2ccc(OCC)cc2)C1 (stereo not drawn) | 77%
25 | CCOC(=O)c1ccc(N2C(=O)c3n[nH]c(-c4ccco4)c3C2c2cccc(OC)c2)cc1 (stereo not drawn) | 91%
26 | COc1ccc(C)cc1-n1c(-c2ccc(Cl)cc2)cc2c1CC(C)(C)CC2=O | 86%
27 | CCOc1ccc(-c2nc(-c3ccccc3)c(-c3ccccc3)[nH]2)cc1OCC | 142%
28 | Cc1cc(Cl)ccc1OCCSc1nnc(-c2cccs2)o1 | 37% (active)
29 | CCOC(=O)C1CCN(C(=O)CSc2n[nH]c(-c3ccccc3)n2)CC1 | 97%
30 | CCN(CC)c1cc(C)c2cc(NC(=O)/C=C/c3ccccc3Cl)ccc2n1 | 53%
31 | O=C(Nc1nc2n(n1)C(c1ccc(F)cc1)C=C(c1ccccc1)N2)c1ccc(Cl)cc1 (stereo not drawn) | 48%
32 | COc1ccc(C2NCCS2)cc1 (stereo not drawn) | 65%
33 | COc1ccccc1NC(=O)CSc1nnc2c(n1)[nH]c1ccccc12 | 77%
34 | O=C(CN1C(=O)CCc2cc(S(=O)(=O)N3CCOCC3)ccc21)NCc1ccc(F)cc1 | 93%
35 | CCc1ccccc1NC(=O)Cn1nc(-c2cc(C)ccc2C)c2c(c1=O)CCCC2 | 41% (active)
36 | Cc1cc(OCC(=O)Nc2ccc3c(c2)OCCO3)cc(C)c1Cl | 77%
37 | COc1ccccc1Nc1nn2c(=O)c3ccc(C(=O)N4CCC(C)CC4)cc3nc2s1 | 52% (active)
38 | Cc1ccc(Oc2nc3c(c(=O)n(Cc4ccccc4Cl)c(=O)n3C)n2C)cc1C | 61%
39 | O=C(Nc1c2c(nn1-c1ccc(Cl)cc1)CS(=O)(=O)C2)c1ccc(Br)cc1 | 52% (active)
40 | CCn1c(SCC(N)=O)nc2ccccc21 | 79%

Row | Compound | survival
41 | CSc1ccc(C(=O)Nc2ccc(-c3nc4ccccc4s3)c(O)c2)cc1 | 32% (active)
42 | Cc1nc(C)c(-c2ccc(SCC(=O)Nc3ccc(F)c(F)c3)nn2)s1 | 102%
43 | Cc1c(Cl)cccc1NC(=O)c1cc(-c2cccc(Cl)c2)on1 | 61%
44 | CCc1ccc2oc(-c3cc(NC(=O)c4cccnc4)cc(C)c3O)nc2c1 | 65%
45 | CCCCNC(=O)CCCn1c(=O)c2ccccc2n(Cc2c(C)cc(C)cc2C)c1=O | 90%
46 | CC(C)c1nc2ccccc2c(=O)[nH]1 | 91%
47 | CCCCN(C)CCNC(=O)C1CCN(c2nc3ccc(CC)cc3s2)CC1 | 45%
48 | Cc1oc2c(cc(NS(=O)(=O)c3ccc(C(C)C)cc3)c3ccccc32)c1C(=O)OCc1ccccc1 | 81%
49 | COc1ccc(NC(=O)Cn2c(=O)n(Cc3ccccc3)c(=O)c3oc4ccccc4c32)cc1Cl | 85%
50 | COc1cc(C2c3c(oc4ccccc4c3=O)C(=O)N2c2ccccn2)cc(OC)c1OC (stereo not drawn) | 146%
51 | Cc1ccc(-n2nc(C(=O)Nc3ccc(C)c(F)c3)c3c4ccccc4n(C)c3c2=O)cc1 | 92%
52 | O=C(c1ccco1)n1nc(-c2ccc(Cl)cc2)nc1NCc1ccccc1 | 74%
53 | CCC(C)S(=O)(=O)c1oc(-c2ccc(F)cc2)nc1S(=O)(=O)c1ccc(F)cc1 (stereo not drawn) | 41% (active)
54 | COc1ccc(S(=O)(=O)N2CCC(C(=O)NC(C)c3ccccc3)CC2)cc1 (stereo not drawn) | 79%
55 | CC1CCCCN1C(=O)CSc1nc(C2CC2)nc2ccccc12 (stereo not drawn) | 82%
56 | Cc1nn2cc(-c3ccc(OC(C)C)cc3)nc2s1 | 84%
57 | CCc1ccc(OCC(=O)N(Cc2ccc(C)cc2)Cc2ccco2)cc1 | 91%
58 | COCCn1c(=NC(=O)c2ccc3c(c2)OCCO3)sc2cc(C(=O)OC)ccc21 | 86%
